# A selection: hits, their analogues and other compounds. The true share with any hit is near 8.9%.
# D3 ag = activates the human D3 dopamine receptor; P35462; D3R DiscoveRx beta-arrestin cells, luminescence, 90 min; max activation, %; 410,000 compounds, 0.58% hits; AID 652048; in the data active = max activation above about 30%; note: 0% is about no effect
# Target sequence (P35462 whole entry, looked up): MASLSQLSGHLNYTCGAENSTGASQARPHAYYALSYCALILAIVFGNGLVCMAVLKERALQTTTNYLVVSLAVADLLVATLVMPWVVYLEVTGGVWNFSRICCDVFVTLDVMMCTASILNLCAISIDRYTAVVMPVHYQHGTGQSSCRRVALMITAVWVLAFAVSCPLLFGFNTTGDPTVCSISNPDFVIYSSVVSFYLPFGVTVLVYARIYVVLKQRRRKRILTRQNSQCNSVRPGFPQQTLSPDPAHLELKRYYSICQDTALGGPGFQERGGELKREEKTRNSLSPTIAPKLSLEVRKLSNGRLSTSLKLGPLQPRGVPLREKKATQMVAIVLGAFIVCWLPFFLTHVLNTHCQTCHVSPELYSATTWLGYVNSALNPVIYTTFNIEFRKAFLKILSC
#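 Agonist-mode cell screen: cells plated at 1500/well and incubated overnight at 37 °C, then exposed to library compounds for 90 min at 37 °C. Detection reagent was added for 30–60 min at room temperature, and luminescence was read.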
# MCF10A rerep = inducers of DNA re-replication in MCF 10A breast cells | 350,000 compounds, 2.9% hits | AID 624296 | Potency, µM (highest dose often 46.1 µM), without a hit: at the top dose activity, positive = re-replication, actives largely listed as activators | MCF 10A DNA re-replication, Hoechst nuclear intensity, 48 h; note: potency is the fitted concentration of half-maximal effect; % of control where 0% means no effect; nearly all actives have a fitted effect of over 50% in size
# KB-3-1 tox = kills parental KB-3-1 adenocarcinoma cells; 400,000 compounds, 1.4% hits; KB-3-1 viability, CellTiter-Glo ATP luminescence, 72 h; Potency, µM (series often up to 46.1 µM), actives largely listed as cytotoxic; note: potency is the fitted concentration of half-maximal effect; % is set by controls: 0 for no effect and ±100 for the full control effect; nearly all actives have a fitted effect of over 60% in size
#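 Screening of KB-3-1 cells (DMEM, 10% FBS, phenol-red free) ran from lowest to highest compound concentration; after 72 h at 37 °C viability was read luminescently and curves fitted.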
# KB-V1 MDR tox = kills drug-selected multidrug resistant KB-V1 cells. KB-V1 MDR cells viability, CellTiter-Glo, 72 h. Potency, µM (series often up to 46.1 µM), actives largely listed as cytotoxic. 400,000 compounds, 3.4% hits; note: potency is the fitted concentration of half-maximal effect; % is set by controls: 0 for no effect and ±100 for the full control effect; nearly all actives have a fitted effect of over 60% in size
#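 KB-V1, DMEM (no phenol red) + 10% FBS; cpd pin-transferred, titration series; 72 h, 37 degrees C; CellTiter-Glo, luminescence. Data normalized, curve-fit.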
# D3 antag = blocks the human D3 dopamine receptor. AID 652054. max response, negative = inhibition, %. P35462. 360,000 compounds, 2.5% hits. D3R cells, DiscoveRx beta-arrestin luminescence, antagonist mode; active compounds read low; in the data active = max response below about -50%; inconclusive = no clear call, values can overlap the other calls; note: % is set by controls: 0 for no effect and ±100 for the full control effect
#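 Cells expressing the human receptor were seeded at 1500 cells/well, incubated overnight at 37 degrees C in 5% CO2, then exposed to library compounds with dopamine controls for 90 minutes at 37 degrees C before luminescent detection.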
# SW480 rereplic = DNA re-replication induction in SW480 cells; Potency, µM (doses to about 46.1 µM), without a hit: at the highest dose re-replication activation, most hits filed as activators; SW480 DNA re-replication, Hoechst DNA content imaging, 48 h; 340,000 compounds, 1.8% hits; AID 624297; note: potency is the fitted concentration of half-maximal effect; % of control where 0% means no effect; nearly all actives have a fitted effect of over 55% in size
#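 DNA re-replication was detected as more nuclei of elevated Hoechst intensity after 48 hr exposure to compound (23 nL pinned per well of 250 cells).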
# Active calls of the source: *; i = inactive; ? = inconclusive; · = not tested or not shown; ! = repeats disagree. Unless noted, calls come from the whole dose curve; as a rule, active = well fitted curve in the direction sought with a large enough effect; inconclusive = small, poorly fitted or top-dose-only effect, or another doubt; inactive = no such curve, though single readings can be large; an effect the other way counts as inactive or inconclusive.
SMILES,D3 ag,MCF10A rerep,KB-3-1 tox,KB-V1 MDR tox,D3 antag,SW480 rereplic
CCOC(=O)NNc1ccc2nonc2c1[N+](=O)[O-],-3,12%,?,i,-5,23µM*
CC(C)(CO)[C@@H](O)C(=O)NCCCC(=O)O,10,·,·,·,·,·
CC(=O)C1=C(OC(=O)C(C)C)c2ccccc2S(=O)(=O)N1Cc1ccccc1,-3,·,i,i,·,·
CCCCc1c(-c2ccccc2OC)ncn1C1CCCC1,-7,·,18µM*,13µM*,6,·
CCOc1ccc2nc(NC(=O)c3ccco3)sc2c1,1,-11%,i,?,5,7%
CSc1ccc(C(=S)N2CCN(Cc3ccccc3)CC2)cc1,-3,11%,i,?,?,3%
CCOC(=O)CC(NC(=O)CCc1c(C)nc2c(-c3ccccc3)c(C)nn2c1C)c1ccc(OC(C)C)cc1 (stereo unspecified),36*,·,i,i,·,·
OCCC1CN(Cc2cc3ccccc3o2)CCN1Cc1ccc(F)cc1 (stereo unspecified),-23,?,i,i,?,4%
COc1ccc(NC(=O)CSc2nnc(-c3ccccc3C)n2C)cc1,17,8%,i,15µM*,-9,-2%
CCOC(=O)c1ccc(NC(=O)CSc2ncc(S(=O)(=O)c3ccc(C)c(Cl)c3)c(=O)[nH]2)cc1,0,·,i,i,·,·
O=c1c2c(-c3cccs3)csc2ncn1/N=C/c1ccccn1,-6,?,i,i,3,6%
CCN(CC)c1ncnc2c1cnn2-c1cc(Cl)ccc1C,-6,·,i,i,·,·
COc1ccc(C2=C(C=C(C#N)C#N)C(c3ccccc3C)c3ccccc3O2)cc1OC (stereo unspecified),3,-53%,i,15µM*,33,?
Cc1cc(-n2c(C)cc(C(=O)CN3C(=O)C(=O)N(C)C3=O)c2C)no1,-7,2%,i,i,1,-8%
O=C1C2CCCN2C(=O)N1CCCCN1CCN(c2ccc(F)cc2)CC1 (stereo unspecified),-9,0%,i,i,-75*,3%
Cc1cccc(N2CCN(C(=O)c3cc(S(=O)(=O)N4CCCC4)cn3C)CC2)c1C,0,8.2µM*,i,i,?,15µM*
COc1cccc(Nc2cc(C)nc3ccccc23)c1,-2,1%,i,?,-56*,6%
CC(=O)Oc1ccc(C(=O)Nc2cccc(NC(=O)c3ccco3)c2)cc1,16,6.5µM*,i,i,-76*,-52%
COc1ccccc1-c1sc2ccccc2c1-c1ccc(O)cc1,-5,?,i,i,41,16µM*
COc1ccc(C(=O)c2sc3nc(C)cc(-c4cccs4)c3c2N)cc1,2,?,i,i,9,21µM*
COc1ccc(S(=O)(=O)N2CCCCC2)cc1NC(=O)Cc1ccsc1,6,?,·,·,8,5%
COc1cccc(OC2(C)CCN(Cc3cccn3-c3nccs3)C2)c1 (stereo unspecified),-11,·,i,?,-15,·
COC(CNC(=O)C1CCCN(S(=O)(=O)c2c(C)noc2/C=C/c2cccs2)C1)OC (stereo unspecified),12,3.7µM*,i,i,6,-14%
COc1ccc(S(=O)(=O)c2c(Nc3cccc(C)c3C)sc(C(=O)c3ccccc3)c2N)cc1,-6,·,·,·,·,·
COc1cccc(OC)c1OCC(O)CN1CCN(c2ccccc2F)CC1 (stereo unspecified),28,1%,i,i,-57*,-1%
SMILES,D3 ag,MCF10A rerep,KB-3-1 tox,KB-V1 MDR tox,D3 antag,SW480 rereplic
COc1ccccc1CNC(=O)c1cc2c(=O)n(Cc3cccs3)ccc2nc1C,5,·,·,·,·,·
COc1ccccc1-c1nnc(SCCOc2ccccc2C)o1,-5,·,i,i,·,·
Cc1ccc(CC(=O)NC2CCN(Cc3ccccc3)CC2)cc1,-10,?,i,i,-55*,?
COc1ccccc1NC(=S)N(Cc1ccco1)Cc1cc2cc(C)ccc2[nH]c1=O,-9,?,1.8µM*,?,?,?
Cc1cc2oc(=O)c(CC(=O)NCCCO)c(C)c2c2occ(C(C)(C)C)c12,7,20%,i,i,25,5%
Cc1ccc(S(=O)(=O)NCCC(=O)Nc2cccc(Cl)c2)cc1,-10,0%,i,16µM*,0,0.29µM*
Cc1cccc(NC(=O)c2ccc(CN3CC(=O)N4CCCCC4C3=O)cc2)c1C (stereo unspecified),-5,·,·,·,·,·
O=C1CCCN2N=C(SCC(=O)Nc3ccc(OC(F)(F)F)cc3)SC2=N1,-4,-2%,i,i,-4,-9%
CCCCC,-6,-2%,·,·,·,-2%
COc1ccc(NC(=S)N(CCCN2CCCC(C)C2)Cc2cccs2)cc1 (stereo unspecified),-21,28%,i,i,-82*,0%
O=C(O)CSc1cc(C(=O)c2cc(F)ccc2O)cn2c(=O)c3c(-c4ccccc4)csc3nc12,-6,13µM*,i,i,4,-20%
Cc1cc(C)c2nc(Cl)c(C3NC(=O)c4ccccc4N3)cc2c1 (stereo unspecified),-8,?,i,i,-13,6%
Cc1ccc(S(=O)(=O)NC2c3cccc4cccc(c34)C2Sc2nc(C)cc(C)n2)cc1 (stereo unspecified),3,?,i,5.2µM*,18,-59%
Cc1ccc(-c2oc3ccccc3c(=O)c2O)cc1,6,26µM*,21µM*,?,2,8%
Brc1ccc(-c2nc(-c3ccncc3)no2)cc1,0,-9%,i,i,-1,-7%
O=C1CC(=O)OC(c2ccc([N+](=O)[O-])cc2)O1,-10,·,i,?,-87*,·
Cc1cccc(Cn2cc(/C=C/[N+](=O)[O-])c3ccccc32)c1,-2,21µM*,?,i,-24,?
CC(C)(C)n1nnnc1C(c1ccccc1)N1CCN(C/C=C/c2ccccc2)CC1 (stereo unspecified),-10,·,i,i,-57*,·
CCc1c(C#N)c(SCCC(=O)Nc2ccc(OC)cc2)nc2c1C(=O)CC(C)(C)C2,4,14%,i,?,-5,5%
CCn1nc(NC(=O)COC)c2cc3cc(C)ccc3nc21,-3,2%,i,i,-4,23µM*
Cc1ccc(NC(=O)CN2CCC(C(=O)c3ccc4c(c3)OCCO4)CC2)cc1,-4,13%,i,i,-52*,-2%
CC1(C)O[C@@H]2C[C@H]3[C@@H]4CCC5=CC(=O)C=C[C@]5(C)[C@@]4(F)[C@@H](O)C[C@]3(C)[C@]2(C(=O)CO)O1,-33,-1%,i,i,12,12%
c1ccc([C@H]2CN3C(=N2)Sc2ccccc23)cc1,-14,?,i,i,-52*,?

# High-throughput results from PubChem.
